# Test results: ChEMBL document CHEMBL1961873, “Compounds: GSK PKIS; Assays: Nanosyn kinase panel” (2012)
# Values joined by “and” are separate entries in the source; they are usually repeats but may differ in a detail not shown here. Equal values may be shown once.
# Molecular target: Serine/threonine-protein kinase PAK 2 (Homo sapiens) (UniProt Q13177);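 note: reported values are mean inhibition of PAK2, averaged over measurements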
# Settings: at 1 µM
# Chain of Serine/threonine-protein kinase PAK 2 (Homo sapiens) (Q13177 whole entry): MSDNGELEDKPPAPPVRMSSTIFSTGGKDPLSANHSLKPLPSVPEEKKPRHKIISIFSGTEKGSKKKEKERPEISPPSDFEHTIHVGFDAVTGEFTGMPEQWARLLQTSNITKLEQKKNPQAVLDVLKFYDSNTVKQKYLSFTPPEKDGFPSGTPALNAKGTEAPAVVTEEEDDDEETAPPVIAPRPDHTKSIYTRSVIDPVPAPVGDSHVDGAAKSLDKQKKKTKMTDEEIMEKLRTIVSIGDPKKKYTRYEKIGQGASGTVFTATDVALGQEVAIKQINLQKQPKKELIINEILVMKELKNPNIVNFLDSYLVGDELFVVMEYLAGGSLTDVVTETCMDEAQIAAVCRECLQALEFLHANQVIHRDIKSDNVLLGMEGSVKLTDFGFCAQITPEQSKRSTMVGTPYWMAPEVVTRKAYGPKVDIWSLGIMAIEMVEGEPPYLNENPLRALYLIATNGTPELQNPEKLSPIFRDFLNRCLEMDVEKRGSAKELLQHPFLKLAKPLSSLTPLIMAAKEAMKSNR
row,Structure (SMILES),inhibition
1,NS(=O)(=O)c1ccc(N/N=C2\C(=O)Nc3ccc(C(=O)NCc4ccncc4)cc32)cc1,2.49%
2,CCCNc1cccc(-n2ncc3c(N/N=C/c4ccncc4)ncnc32)c1,-0.31%
3,c1cnn2ncc(-c3ccnc(NCCCN4CCOCC4)n3)c2c1,0.34%
4,O=C(Nc1n[nH]c2nnc(-c3cccnc3)cc12)C1CC1,-0.23%
5,COC(=O)Nc1nc2cc(Oc3ccc(NC(=O)Nc4ccccc4)cc3)ccc2[nH]1,0.63%
6,Fc1ccc(Nc2nccc(-c3c(-c4ccc(C(F)(F)F)cc4)nn4ncccc34)n2)cc1F,2.47%
7,CCS(=O)(=O)c1ccc(OC)c(Nc2ncc(-c3cccc(F)c3)o2)c1,2.27%
8,CN1CCC(C(=O)Nc2n[nH]c3nc(-c4ccc(O)cc4)c(Br)cc23)CC1,1.42% and -0.53%
9,CC1=C(C(=O)Nc2ccc3[nH]nc(C)c3c2)C(c2ccc(C(F)(F)F)cc2)CC(=O)N1 (configuration not stated),1.55%
10,COc1cccc(-n2ncc3c(N/N=C/c4ccc(C(=O)NCCN(C)C)cc4)ncnc32)c1,1.56%
11,N#Cc1ccc2c(-c3ccnc(NC4CC4)n3)c(-c3ccc(F)cc3)nn2c1,0.16%
12,COc1ccc(Nc2ncc(-c3ccccc3)o2)cc1OC,0.91%
13,Nc1nccc(-c2c(-c3ccc(F)cc3)ncn2C2CCNCC2)n1,-2.02% and 1.56%
14,Cc1cc(O)cc(C)c1/C=C/c1cncc(C(N)=O)c1,-0.24%
15,N#Cc1cccc(Nc2ncc(-c3ccccc3)o2)c1,-0.77%
16,CC1=C(C(=O)Nc2ccc3[nH]ncc3c2)C(c2ccc(F)cc2)N=C(c2ccc(C(F)(F)F)nc2)N1 (configuration not stated),0.19%

row,Structure (SMILES),inhibition
1,COc1cc2c(cc1Nc1nc(Nc3cccc(F)c3C(N)=O)c3cc[nH]c3n1)N(C(=O)CN1CCN(C(C)C)CC1)CC2,1.35%
2,COc1cc(N2CCN(C(C)C)CC2)ccc1Nc1nc(Nc2cccc(F)c2C(=O)O)c2cc[nH]c2n1,2.49%
3,Cn1c(-c2nonc2N)nc2cnccc21,0.39%
4,Fc1cccc(COc2ccc(Nc3ncncc3C#Cc3ccccc3)cc2Cl)c1,2.71%
5,CN(c1ccc(NC(=O)NCCN2CCOCC2)cc1)c1ccnc(Nc2ccc(CS(C)(=O)=O)cc2)n1,1.58%
6,COc1cc(Nc2ncc(-c3ccccc3)o2)cc(OC)c1,1.6%
7,COC(=O)Nc1nc2ccc(Oc3ccc(NC(=O)Nc4cc(C(F)(F)F)ccc4F)cc3)cc2s1,-0.42%
8,c1ccc(-c2n[nH]cc2-c2ccnc(-c3ccc(OCCn4ccnc4)cc3)c2)nc1,0.37%
9,OCCCNc1nccc(-c2c(-c3ccc(F)cc3)nn3cc(C(F)(F)F)ccc23)n1,2.03%
10,O=C(O[C@H]1CN[C@H](C#Cc2cc3ncnc(Nc4ccc5c(ccn5Cc5cc(F)ccc5F)c4)c3s2)C1)N1CCOCC1,2.48%
11,NC(=O)c1ccc2c(-c3ccnc(NCCCO)n3)c(-c3ccc(F)cc3)nn2c1,2.24%
12,FC(F)(F)CNc1nccc(-c2cnn3ncccc23)n1,-0.87%
13,CS(=O)(=O)Nc1ccc(-c2cc(-c3ccccc3)cc(C(N)=O)c2N)cc1,-0.16%
14,CS(=O)(=O)CCNCc1ccc(-c2ccc3ncnc(Nc4ccc(OCc5cccc(C(F)(F)F)c5)cc4)c3c2)o1,3.12%
15,COc1cccc(Nc2nccc(-c3cnn4ncccc34)n2)c1,2.62%

# Molecular target: Serine/threonine-protein kinase PAK 3 (Homo sapiens) (UniProt O75914);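 note: mean percent inhibition of PAK3, measured in a screen of the GSK published kinase inhibitor set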
# Sequence (O75914 whole entry, looked up): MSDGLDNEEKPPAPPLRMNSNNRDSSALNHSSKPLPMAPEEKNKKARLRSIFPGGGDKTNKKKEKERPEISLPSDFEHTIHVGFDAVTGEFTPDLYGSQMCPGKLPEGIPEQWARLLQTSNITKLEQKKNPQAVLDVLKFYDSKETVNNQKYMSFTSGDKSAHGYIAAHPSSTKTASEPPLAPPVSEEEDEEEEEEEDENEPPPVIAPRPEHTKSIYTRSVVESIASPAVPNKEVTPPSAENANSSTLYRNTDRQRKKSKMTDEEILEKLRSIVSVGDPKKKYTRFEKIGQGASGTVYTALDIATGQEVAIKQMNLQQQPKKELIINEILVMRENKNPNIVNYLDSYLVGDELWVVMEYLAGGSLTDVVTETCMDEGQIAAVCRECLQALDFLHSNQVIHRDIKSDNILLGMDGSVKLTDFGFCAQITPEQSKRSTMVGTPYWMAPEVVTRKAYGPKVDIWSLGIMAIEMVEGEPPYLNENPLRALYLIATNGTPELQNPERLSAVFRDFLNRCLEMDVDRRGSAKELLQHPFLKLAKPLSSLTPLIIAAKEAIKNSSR
# Settings: at 0.1 µM
row,Structure (SMILES),inhibition
1,NS(=O)(=O)c1ccc(N/N=C2\C(=O)Nc3ccc(C(=O)NCc4ccncc4)cc32)cc1,4.5%
2,CCCNc1cccc(-n2ncc3c(N/N=C/c4ccncc4)ncnc32)c1,1.59%
3,c1cnn2ncc(-c3ccnc(NCCCN4CCOCC4)n3)c2c1,3.11%
4,O=C(Nc1n[nH]c2nnc(-c3cccnc3)cc12)C1CC1,-0.23%
5,COC(=O)Nc1nc2cc(Oc3ccc(NC(=O)Nc4ccccc4)cc3)ccc2[nH]1,3.68%
6,Fc1ccc(Nc2nccc(-c3c(-c4ccc(C(F)(F)F)cc4)nn4ncccc34)n2)cc1F,3.13%
7,CCS(=O)(=O)c1ccc(OC)c(Nc2ncc(-c3cccc(F)c3)o2)c1,6%
8,CN1CCC(C(=O)Nc2n[nH]c3nc(-c4ccc(O)cc4)c(Br)cc23)CC1,4.2% and 1.97%
9,CC1=C(C(=O)Nc2ccc3[nH]nc(C)c3c2)C(c2ccc(C(F)(F)F)cc2)CC(=O)N1 (configuration not stated),2.35%
10,COc1cccc(-n2ncc3c(N/N=C/c4ccc(C(=O)NCCN(C)C)cc4)ncnc32)c1,2.69%
11,N#Cc1ccc2c(-c3ccnc(NC4CC4)n3)c(-c3ccc(F)cc3)nn2c1,1.37%
12,COc1ccc(Nc2ncc(-c3ccccc3)o2)cc1OC,-0.05%
13,Nc1nccc(-c2c(-c3ccc(F)cc3)ncn2C2CCNCC2)n1,-4.58% and -1.23%
14,Cc1cc(O)cc(C)c1/C=C/c1cncc(C(N)=O)c1,2.43%
15,N#Cc1cccc(Nc2ncc(-c3ccccc3)o2)c1,2.61%
16,CC1=C(C(=O)Nc2ccc3[nH]ncc3c2)C(c2ccc(F)cc2)N=C(c2ccc(C(F)(F)F)nc2)N1 (configuration not stated),1.4%

row,Structure (SMILES),inhibition
1,COc1cc2c(cc1Nc1nc(Nc3cccc(F)c3C(N)=O)c3cc[nH]c3n1)N(C(=O)CN1CCN(C(C)C)CC1)CC2,2.21%
2,COc1cc(N2CCN(C(C)C)CC2)ccc1Nc1nc(Nc2cccc(F)c2C(=O)O)c2cc[nH]c2n1,4.37%
3,Cn1c(-c2nonc2N)nc2cnccc21,3.23%
4,Fc1cccc(COc2ccc(Nc3ncncc3C#Cc3ccccc3)cc2Cl)c1,4.76%
5,CN(c1ccc(NC(=O)NCCN2CCOCC2)cc1)c1ccnc(Nc2ccc(CS(C)(=O)=O)cc2)n1,4.14%
6,COc1cc(Nc2ncc(-c3ccccc3)o2)cc(OC)c1,4.74%
7,COC(=O)Nc1nc2ccc(Oc3ccc(NC(=O)Nc4cc(C(F)(F)F)ccc4F)cc3)cc2s1,-1.09%
8,c1ccc(-c2n[nH]cc2-c2ccnc(-c3ccc(OCCn4ccnc4)cc3)c2)nc1,-0.22%
9,OCCCNc1nccc(-c2c(-c3ccc(F)cc3)nn3cc(C(F)(F)F)ccc23)n1,2.17%
10,O=C(O[C@H]1CN[C@H](C#Cc2cc3ncnc(Nc4ccc5c(ccn5Cc5cc(F)ccc5F)c4)c3s2)C1)N1CCOCC1,5.02%
11,NC(=O)c1ccc2c(-c3ccnc(NCCCO)n3)c(-c3ccc(F)cc3)nn2c1,4.61%
12,FC(F)(F)CNc1nccc(-c2cnn3ncccc23)n1,4.27%
13,CS(=O)(=O)Nc1ccc(-c2cc(-c3ccccc3)cc(C(N)=O)c2N)cc1,0.92%
14,CS(=O)(=O)CCNCc1ccc(-c2ccc3ncnc(Nc4ccc(OCc5cccc(C(F)(F)F)c5)cc4)c3c2)o1,5.6%
15,COc1cccc(Nc2nccc(-c3cnn4ncccc34)n2)c1,1.1%
